# Source: PubChem BioAssay AID2472 (National Center for Advancing Translational Sciences (NCATS), 2010)
# “And” between values parts separate entries of the source, which are not always exact repeats. Equal values may be shown once. About 2,000 (0.69%) of roughly 290,000 compounds were called active. Rule as the data show it: active = activity change below about -30%; inactive = the rest, inconclusive results apart. For the sample, actives were picked, then their nearest neighbours and some compounds at random. A structure can be active in one record and inactive in another.
# Assay: qHTS Assay for Inhibitors of Fructose-1,6-bisphosphate Aldolase from Giardia Lamblia: Coupling assay counterscreen
# Settings: coupling enzyme system counterscreen, AmpLite Red fluorescence; at 58.2 µM (top of the series)
# From the text: MLPCN Grant: MH085699-01 Assay Provider: Osnat Herzberg, University of Maryland NCGC Assay Overview: The objective of this project is to obtain compounds that inhibit Giardia lamblia growth. G. lamblia is a human pathogen which afflicts impoverished nations; it is the most common cause of outbreaks of diarrhea in the United States. During the course of our study of potential drug targets in Giardia, we have identified the Class II (Zn2+ functions in electrophilic catalysis) fructose-1,6-bisphosphate aldolase (FBPA) as an excellent candidate for drug targeting. FBPA is a key glycolytic pathway enzyme, essential for G. lamblia survival. The human FBPA belongs to the Class I aldolases, which have a different substrate binding site structure and a radically different catalytic mechanism (employing a lysine-Schiff base intermediate). Therefore, affinity-based or mechanism-based inhibitors of the Giardia FBPA are expected not to interfere with the catalytic function of the human FBPA. A glyceraldehyde-3-phosphate dehydrogenase/triose phosphate isomerase/NAD/arsenate coupled assay was adapted to the 1536-well HTP format for use in the primary screen. This was done by coupling it to a diaphorase/resazurin/resorufin reaction that can be monitored by fluorescence (excitation, 544 nm; emission, 590 nm). Compounds identified in this screen will be further evaluated by coupling the […]/triose phosphate isomerase/NADH assay to a phenazine methosulfate/tetranitroblue tetrazolium color reaction. False positives due to the dehydrogenases and diaphorase inhibition will be eliminated, and selectivity assay will triage inhibitors of mammalian triose phosphate isomerase and the Class I FBPA. G. lamblia FBPA inhibitors identified by the in vitro analyses will be examined for growth inhibition of Giardia trophozoites, and for cytotoxicity in human cells. This assay specifically addresses whether activity observed in the primary screen (AID 2451) is related to inhibition of the coupling assay used, as opposed to inhibition of aldolase. Actives in this assay are considered inconclusive for activity against aldolase.
# NCGC Assay Protocol: Step,Parameter,Value,Description 1,Coupling enzyme reagent,2 uL,glyceraldehyde-3-phosphate 2,Compound,23 nL,3.68 nM-57.5 uM final concentration 3,Time,10 min,RT Incubation 4,Substrate/detection Reagent,2 uL,Substrate + enzyme coupling system + AmpLite Red kit 5,Time,20 min,RT Incubation 6,Detector,525 nm/598 nm (Fluorescence),ViewLux Fluorescence Read (Read 1) Notes: 1,Medium-binding black solid-bottom Kalypsys plates. FRD or Kalypsys dispenser. 2,Compound Library (10 mM ,1:5 dilution). Pin-transferred for a [final] range of 3.68 nM-57.5 uM. 3,RT incubation 4,FRD or Kalypsys dispenser, 2 uL of reaction mixture. Bottle kept at 4C and covered in foil to protect from light. 5,RT incubation 6,ViewLux Protocol 1194; Excitation filter wheel A (525/20 Pol; BODIPY TMR FP), Emission filter wheel B (598/25 S; BODIPY TMR FP S). Keywords: Fructose-bisphosphate aldolase, FBPA , Giardia lamblia , Giardia, HTS, Inhibitors
# % is scaled to controls: 0 for no effect and ±100 for the full control effect.
row,Compound,"activity change, negative = inhibition"
1,CCCCC1=CC2=CC(=O)C(C)(OC(=O)CC)C(=O)C2=CN1CCCOC(C)C (configuration not stated),-25% (inactive) and -18.1% (inactive)
2,C=C1/C(=C\C=C2\CCCC3(C)C2CCC3C(C)/C=C/C(O)C2CC2)CC(O)CC1O (configuration not stated),-0.462% (inactive)
3,COc1ccc(OC)c(-n2cc3c(=O)n(C)c(=O)n(C)c3c2)c1,-33.3% (active)
4,Cc1ccc(C(=O)Nc2cccc3ncccc23)cc1[N+](=O)[O-],0.485% (inactive)
5,Cc1ccc(-c2c3c(=O)n(C)c(=O)n(C)c3cn2-c2ccccc2O)cc1,-32% (active)
6,C=C(C(C)=O)C(O)c1cccs1 (configuration not stated),2.11% (inactive)
7,COc1cccc(-n2cc3c(c2-c2ccccc2)c(=O)n(C)c(=O)n3C)c1,-16.5% (inactive)
8,COc1ccc(NC(=O)CCn2ccnc2)c(OC)c1,5.46% (inactive)
9,Cc1cc(C)cc(C#CC2C=CC(Oc3ccc(C4CCCC4)cc3)C(CO)O2)c1 (configuration not stated),-0.466% (inactive)
10,Cc1onc(-c2ccccc2Cl)c1C(=O)OCC(=O)c1ccccc1,-1.67% (inactive)
11,O=[N+]([O-])c1ccc(N=Cc2c(O)ccc3ccccc23)cc1,-37.8% (active)
12,CCOc1ccc(C(c2c(C)[nH][nH]c2=O)c2c(C)[nH][nH]c2=O)cc1OCC,-13.2% (inactive)
13,COC(=O)C1=C(C(=O)OC)[C@@H]2N(C)c3ccccc3[C@@]23C[C@@H](C(=O)OC)N(S(=O)(=O)c2cccs2)C3=N1,-0.105% (inactive)
14,C=CC(C1=CC(=O)C=CC1=O)c1ccc(O)cc1 (configuration not stated),-27% (inactive)
15,Cc1cccc(OC(C)C(=O)N2CCc3ccccc3C2)c1 (configuration not stated),3.66% (inactive)
16,CC(=O)Nn1cc2c(=O)n(C)c(=O)n(C)c2c1,-0.0563% (inactive)
17,CC(C)(O/N=C(\C(=O)N[C@@H]1C(=O)N2C(C(=O)[O-])=C(C[n+]3ccccc3)CS[C@@H]12)c1csc(N)n1)C(=O)O,1.97% (inactive)
18,CCN(CC)CCn1c(N)c(S(=O)(=O)c2ccccc2)c2nc3ccccc3nc21,2.05% (inactive)
19,COC(=O)c1cc2c(ccn2C)n1C,-5.9% (inactive)
20,COc1ccc(C2Nc3ccccc3C(=O)N2c2ccc(F)cc2)cc1Cn1nnc2ccccc21 (configuration not stated),2.84% (inactive)
21,CCOC(=O)c1ccccc1NC(=O)COC(=O)CCC(=O)N1CCOCC1,1.14% (inactive)

row,Compound,"activity change, negative = inhibition"
1,COC(=O)[C@@]1(Cc2ccc(F)cc2)[C@H]2c3cc(C(=O)N4CCCC4)n(C[C@H](O)CO)c3C[C@H]2CN1C(=O)c1ccccc1,4.89% (inactive)
2,C=C1C([C@@]2(C)C(OC(C)=O)CC(=O)O[C@@](C)(COC(C)=O)C2CC(=O)OC)C(OC=O)C(OC(=O)C(O)C(C)CC)[C@]2(C)C(c3ccoc3)CC(=O)C12O (some centres not stated),-3.85% (inactive)
3,COC(=O)c1ccc(OCC(=O)NC(C)(C)C)cc1,-2.25% (inactive)
4,CCN1C(=O)c2cccc3c(N)ccc1c23,-57.1% (active)
5,CCOC(=O)CSc1nccc(N(C)C)c1C#N,-0.791% (inactive)
6,C[n+]1ccc(/C=C/c2c[nH]c3ccccc23)cc1,-48.5% (active)
7,COC(=O)CCCC1=CC2=CC(=O)C(C)(OC(=O)c3cccs3)C(=O)C2=CN1CC(C)C (configuration not stated),-16.4% (inactive) and -34.8% (active)
8,Cc1cccc(C(=O)Nc2ccc(C(=O)/C=C/c3cccs3)cc2)c1,-6.98% (inactive)
9,O=C(Nc1ccccc1N1CCOCC1)c1ccc(OCc2cscn2)cc1,-3.06% (inactive)
10,N#CC1=C(N)Oc2n[nH]c(CSc3ccccc3)c2C12C(=O)Nc1ccccc12 (configuration not stated),-1.05% (inactive)
11,Cc1ccc(C(=O)NC2CCN(C(=O)Nc3ccc(F)cc3)CC2)cc1,-0.456% (inactive)
12,Cc1cc2c(c(=O)n1Cc1ccccc1)C1O[C@](CCCCN3C(=O)c4ccccc4C3=O)(Cc3ccccc31)O2,-1.41% (inactive)
13,Cc1cccc(/C=N/NC(=O)CNc2cccc3ccccc23)n1,-46.7% (active)
14,Nc1nc2c(nc(Cl)n2C2OC(CO)C(O)C2O)c(=O)[nH]1 (configuration not stated),1.07% (inactive)
15,C=CC1=C2C=C(C3CC3)N(C(CO)CO)C=C2C(=O)C(C)(OC(=O)c2ccco2)C1=O (configuration not stated),-18.7% (inactive)
16,O=C(Nc1nnc(S(=O)(=O)N2CCCCCC2)s1)c1cccc(Br)c1,-13.3% (inactive)
17,CCN(CC)c1ccc(/C=N/Nc2nc(C)cc(C)n2)c(O)c1,-8.39% (inactive)
18,Cc1ccc(OCC(=O)NC(C)c2ccccc2)c([N+](=O)[O-])n1 (configuration not stated),0.28% (inactive)
19,CCCCn1c(SCC(=O)N2CCOCC2)nc2c1c(=O)n(C)c(=O)n2C,-0.5% (inactive)
20,CNS(=O)(=O)c1ccc(NC(=O)Nc2ccc3c(c2)OCO3)cc1,-1.22% (inactive)
21,CC(=O)Oc1cc2c(C(=O)NCCN3CCOCC3)c(C)oc2c2ccccc12,-40.7% (active)

row,Compound,"activity change, negative = inhibition"
1,Oc1ccc(N=Cc2sc3ccccc3c2Cl)cc1,-45.3% (active)
2,CCOc1ccc2[nH]c(=O)c(C(c3nnnn3CCOC)N3CCOCC3)cc2c1 (configuration not stated),-2.27% (inactive)
3,N#CC1=C(N)Oc2[nH]c(=S)[nH]c(=O)c2C12C(=O)Nc1ccccc12 (configuration not stated),-33.1% (active)
4,CNC(=O)N1c2ccccc2C=Cc2ccccc21,-0.0842% (inactive)
5,COC(=O)CCCC1=CC2=CC(=O)C(C)(OC(=O)c3cccs3)C(=O)C2=CN1c1cccc(C#N)c1 (configuration not stated),-7% (inactive) and -4.26% (inactive)
6,CC(C)(C)OC(=O)NCCCC1=CC2=CC(=O)C(C)(OC(=O)c3ccco3)C(=O)C2=CO1 (configuration not stated),-0.316% (inactive)
7,CC1(OC(=O)C2CCCC2)C(=O)C=C2C=C(c3ccc(C#N)cc3)OC=C2C1=O (configuration not stated),-0.443% (inactive)
8,O=C(Nc1ccc2nccnc2c1)c1ccco1,-1.38% (inactive)
9,Cc1cc(C)cc(NC(=O)NCc2ccccn2)c1,-0.5% (inactive)
10,COCCN1C=C2C(=O)C(C)(OC(=O)C3CCCC3)C(=O)C=C2C=C1c1ccsc1 (configuration not stated),-33.6% (active) and -32.5% (active)
11,Cc1cccc(OCCC(=O)Nc2ccccc2C(N)=O)c1,-1.3% (inactive)
12,Oc1c(C=Nc2cccc3nsnc23)ccc2ccccc12,-48.9% (active)
13,C=C(C)CNC(=S)N/N=C/c1ccccc1OCC(=O)O,7.3% (inactive)
14,COc1ccc(C2/C=C\CN(Cc3ccco3)C(C)C(=O)N2Cc2ccc(F)cc2)cc1 (configuration not stated),-1.36% (inactive)
15,CCOC(=O)c1c(C)[nH]c(C(=O)NCc2ccccc2OC)c1C,6.66% (inactive)
16,C=CCn1cc(Cl)cc(C(=O)Nc2ccccc2)c1=O,0.816% (inactive)
17,CN1CCN(/N=C2/C(=O)Nc3ccc([N+](=O)[O-])cc32)CC1,-19.1% (inactive)
18,COc1ccc(-c2c3c(=O)n(C)c(=O)n(C)c3cn2NC(C)=O)cc1,-2.71% (inactive)
19,CC(C)CCC(C)NC(=O)c1ccc2nccnc2c1 (configuration not stated),2.87% (inactive)
20,CCOCCCNC(=O)c1cn(CC(C)C)c(=O)c2c1c1ccccc1n2C,1.3% (inactive)
